Assay [1] in a line: Cell Viability - H-4-II-E (AID 543). Also: % is scaled to controls: 0 for no effect and ±100 for the full control effect; nearly all actives have a fitted effect of over 35% in size. The procedure, abridged: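 Rat hepatoma H-4-II-E cells (1500/well) were plated, incubated 5 hr at 37 °C, then exposed to compounds for 40 hr at 37 °C. Cellular ATP was read by CellTiter-Glo luminescence; AC50 came from Hill-equation fits of concentration-response data.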
Assay [2] can be described thus: MultiTox-Fluor Cytotoxicity Assay - LYMP1-001 - Live Cells (AID 947).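 Also: 0% = DMSO only and full inhibition = tetraoctylammonium bromide control.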
The target in assay [3] is Peroxisome proliferator-activated receptor delta (Homo sapiens) (UniProt Q03181). Put plainly: qHTS assay for small molecule agonists of peroxisome proliferator-activated receptor delta signaling (AID 588534; calls by dose curve;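 also: 0% = DMSO basal wells and 100% = positive control agonist at 10 µM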). Put shortly: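 Cell-based beta-lactamase reporter assay run in agonist mode: cells seeded and incubated 5 hrs at 37 C, compounds added and incubated 18 hrs at 37 C. CCF4 dye fluorescence read after 2 hrs at RT; EC50 and efficacy from Hill fits.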

The target of assay [4] is Peroxisome proliferator-activated receptor gamma (Homo sapiens) (UniProt P37231). Briefly: qHTS assay for small molecule agonists of peroxisome proliferator-activated receptor gamma signaling (AID 588536; active = well fitted curve in the direction sought with a large enough effect in the signal ratio, with a control signal flat, not every such curve was filed as active; the % refers to the signal ratio;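 also: 0% = DMSO basal wells and 100% = rosiglitazone at 2 µM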). Put shortly: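 HEK293 UAS-bla reporter line, 1% charcoal/dextran FBS; titration, 16 h, 37 C; CCF4 loading 2 h RT; fluorescence 460/530 nm. Normalized to rosiglitazone 2 uM = 100%, DMSO = 0%.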
Background: qHTS replaces the single test concentration by a dilution series.

In assay [5] the target is Voltage-gated inwardly rectifying potassium channel KCNH2 (Homo sapiens) (UniProt Q12809). Put plainly: qHTS Assay for Small Molecule Inhibitors of the Human hERG Channel Activity (AID 588834).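 Also: lower thallium flux fluorescence means stronger hERG block; nearly all actives have a fitted effect of over 50% in size.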 Also: potency is read from the fitted curve at half-maximal effect. The procedure, abridged:
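U2OS cells transduced with hERG via BacMam (MOI ~100), plated 2000/well, loaded with FluxOR thallium dye, compound ~10 min, then stimulation buffer; fluorescence decrease read kinetically; AC50 from Hill fits.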

Assay [6] in a line: qHTS assay for small molecule agonists of the antioxidant response element (ARE) signaling pathway (AID 651741; active = well fitted activation curve with a large enough effect in the signal ratio; the % refers to the signal ratio; also: potency is read from the fitted curve at half-maximal effect; as to activation: % of control where 0% means no effect). Put shortly: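 Seeding 2,000 ARE-bla HepG2 cells per well preceded a 5 h incubation at 37 C/5% CO2 and a 16 h compound exposure at 37 C. Beta-lactamase reporter activity was then quantified by fluorescence after 2 h with LiveBLAzer B/G FRET substrate.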
The nature of assay [7]: Cell Viability - LYMP2-014 (AID 983).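 Also: plate controls were DMSO only for no effect and 92 µM tetraoctylammonium bromide for full effect; nearly all actives have a fitted effect of over 50% in size.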 Put shortly: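 Human lymphoblastoid cells (2500/well) were pre-incubated 5 hr at 37 C, then exposed to compounds in complete medium for 24 hr at 37 C. Intracellular ATP was read by CellTiter-Glo luminescence after 30 min at room temperature; AC50 from Hill fits.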
A short description of assay [8]: Cell Viability - LYMP2-018 (AID 985).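 Also: compound exposure lasted 24 hr at 37 °C; plate controls were DMSO only for no effect and tetraoctylammonium bromide at 92 µM for full effect; nearly all actives have a fitted effect of over 50% in size.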 Put shortly: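 Human lymphoblastoid cells (2500/well) were pre-incubated 5 hr at 37 C, then exposed to compounds for 24 hr at 37 C in complete medium. Viability was read as intracellular ATP by CellTiter-Glo luminescence; AC50 values came from Hill-equation fits.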
The nature of assay [9]: Cell Viability - LYMP2-024 (AID 988).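 Also: plate controls were DMSO only for no effect and 92 µM tetraoctylammonium bromide for full effect; nearly all actives have a fitted effect of over 60% in size.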 The procedure, abridged: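 Human lymphoblastoid cells (2500/well) in complete medium were preincubated 5 hr at 37 C, then exposed to compounds for 24 hr at 37 C. Intracellular ATP was read by CellTiter-Glo luminescence; AC50 from Hill-equation fits of concentration-response data.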
Assay [10] has as its target Glucocorticoid receptor (Homo sapiens) (UniProt P04150). Briefly: qHTS assay for small molecule agonists of glucocorticoid receptor signaling (AID 588532; active = well fitted curve in the direction sought with a large enough effect in the signal ratio, with a control signal flat; the % refers to the signal ratio;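 also: 100% = dexamethasone at 0.1 µM and 0% = DMSO only wells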). As to conditions: HeLa MMTV-bla, beta-lactamase ratio, agonist, 18 h; stronger effect = higher value; percent of dexamethasone control, DMSO zero. The procedure, abridged: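 Using MMTV-bla HeLa cells in medium with 1% stripped FBS and 25 mM HEPES, compounds were titrated and incubated overnight-length (18 h). Beta-lactamase cleavage of CCF4 was quantified by dual-emission fluorescence.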

The target in assay [11] is Peroxisome proliferator-activated receptor gamma (Homo sapiens) (UniProt P37231). Put plainly: qHTS assay for small molecule antagonists of peroxisome proliferator-activated receptor gamma signaling (AID 588537; active = well fitted inhibition curve with a large enough effect in the signal ratio, with a control signal flat, not every such curve was filed as active; the % refers to the signal ratio;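 also: reporter cells co-stimulated with 50 nM rosiglitazone agonist during compound treatment; % of control where 0% means no effect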). Put shortly:
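Inhibitors of agonist-stimulated UAS-bla reporter activity were sought in HEK293 cells; rosiglitazone (50 nM) defined full signal and DMSO baseline. Curves fitted to Hill model gave IC50 and efficacy.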

Assay [12] in a line: qHTS assay for small molecule activators of the nuclear factor-kappa B (NF-kB) signaling pathway (AID 651749; active = well fitted activation curve with a large enough effect in the signal ratio; the % refers to the signal ratio; also: % of control where 0% means no effect). As to conditions: NF-kB-bla ME-180 cells, beta-lactamase FRET ratio, 16 h; stronger effect = higher value. The procedure, abridged:
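Stably transfected ME-180 line; NF-kB response element upstream of beta-lactamase. Treatment: compound or DMSO, 16 hr. Detection: fluorescent FRET substrate.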

The nature of assay [13]: Cell Viability - NIH 3T3 (AID 541). Also: nearly all actives have a fitted effect of over 25% in size. Also: potency is read from the fitted curve at half-maximal effect.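 As to activity change, negative = cytotoxicity: plate controls were DMSO alone for no effect and tamoxifen positive control for full effect.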 As to conditions: NIH 3T3 cell viability, qHTS; activity change, negative = cytotoxicity: at 92.2 µM (top of the series). The procedure, abridged: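 NIH 3T3 mouse embryo fibroblasts (1000 cells/well) were plated in complete medium and treated with compound for 40 hr at 37 °C. Viability was read as intracellular ATP by CellTiter-Glo luminescence; AC50 values came from Hill-equation fits of concentration-response data.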

In assay [14] the target is Estrogen receptor (Homo sapiens) (UniProt P03372). Briefly: qHTS assay for small molecule antagonists of estrogen receptor alpha signaling (AID 588513; active = well fitted curve in the direction sought with a large enough effect in the signal ratio, with a control signal flat, not every such curve was filed as active; the % refers to the signal ratio; also: % is scaled to controls: 0 for no effect and ±100 for the full control effect). Put shortly:
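ER-alpha-UAS-bla GripTite HEK 293 cells in medium with 2% charcoal/dextran-treated FBS were preincubated 4 h at 37 C, dosed with compound (1:2 titration), stimulated with 0.5nM 17-beta-estradiol for 18 h, then read by CCF4 beta-lactamase fluorescence.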

Assay [15] shares this target. Briefly: qHTS assay for small molecule agonists of estrogen receptor alpha signaling (AID 588514; calls by dose curve;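 also: 0% = vehicle only and 100% = reference agonist; nearly all actives have a fitted effect of over 70% in size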). Put shortly:
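ER-alpha-UAS-bla GripTite HEK 293 cells in medium with 2% charcoal/dextran-treated FBS were treated with compound titrations at 37 C for 18 hrs; beta-lactamase reporter read by CCF4 fluorescence after 2 hrs at RT.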

The target of assay [16] is Glucocorticoid receptor (Homo sapiens) (UniProt P04150). Put plainly: qHTS assay for small molecule antagonists of glucocorticoid receptor signaling (AID 588533; active = well fitted inhibition curve with a large enough effect in the signal ratio, with a control signal flat, not every such curve was filed as active; the % refers to the signal ratio;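 also: cells stimulated with 2 nM dexamethasone as agonist; % is scaled to controls: 0 for no effect and ±100 for the full control effect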). The procedure, abridged: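 Antagonist-mode qHTS: compound titrations added to GRE-bla HeLa cells, then dexamethasone 2 nM final; 18 h, 37 C. CCF4 FRET fluorescence normalized to dexamethasone and DMSO; IC50 from Hill fit.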

Assay [17] in a line: qHTS assay for small molecule antagonists of peroxisome proliferator-activated receptor delta signaling (AID 588535; active = well fitted inhibition curve with a large enough effect in the signal ratio, with a control signal flat, not every such curve was filed as active; the % refers to the signal ratio;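 as to max response: cells co-treated with a PPAR-delta agonist as stimulator during compound exposure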). To be noted: HEK293T PPARd-UAS-bla, beta-lactamase FRET ratio, 18 h; 460 nm channel. Put shortly:
(§1)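 Cell-based beta-lactamase assay in antagonist mode: 4000 HEK293T PPAR-delta-UAS-bla cells per well, 5 hr preincubation then 18 hr compound incubation at 37 C. IC50 obtained by Hill equation fitting.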

The target of assay [18] is Peroxisome proliferator-activated receptor delta (Homo sapiens) (UniProt Q03181). Described as above. The procedure, abridged: as §1
A short description of assay [19]: qHTS assay for small molecule disruptors of the mitochondrial membrane potential - 5 hr assay (AID 651755; calls by dose curve; also: nearly all actives have a fitted effect of over 40% in size; also: potency is read from the fitted curve at half-maximal effect). Put shortly: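 HepG2, 2,000 cells/well, overnight attach; cpd or DMSO 5 hr, 37C/5% CO2; Mito-MPS 30 min 37C; fluor 490/535 + 540/590 nm.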
Assay [20] can be described thus: qHTS assay for environmental chemicals that activate the Aryl hydrocarbon Receptor (AhR) signaling pathway (AID 651777). Also: % of control where 0% means no effect; nearly all actives have a fitted effect of over 15% in size. To be noted: 1A2-DRE human hepatoma cells, luciferase, 24 h; activation: stronger effect = higher value. The procedure, abridged:
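Measured luciferase activity, read 30 min after One-Glo addition at room temperature, from human hepatoma cells bearing a dioxin response element–CYP1A2 promoter reporter and exposed to compound for 24 hr at 37 C.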

Where “and” joins values, the source holds several entries; their conditions need not be identical. Equal entries are not always repeated. Records with an inconclusive call do not appear. Calls of active or inactive are those of the source. Unless noted, calls follow the shape of the dose curve; as a rule, active = well fitted curve in the direction sought with a large enough effect; inconclusive = small, poorly fitted or top-dose-only effect, or another doubt; inactive = no such curve, though single readings can be large; an effect the other way counts as inactive or inconclusive.

We go through nine molecules from PubChem BioAssay (NCATS).

Sequence of Peroxisome proliferator-activated receptor gamma (Homo sapiens) (P37231 whole entry, looked up): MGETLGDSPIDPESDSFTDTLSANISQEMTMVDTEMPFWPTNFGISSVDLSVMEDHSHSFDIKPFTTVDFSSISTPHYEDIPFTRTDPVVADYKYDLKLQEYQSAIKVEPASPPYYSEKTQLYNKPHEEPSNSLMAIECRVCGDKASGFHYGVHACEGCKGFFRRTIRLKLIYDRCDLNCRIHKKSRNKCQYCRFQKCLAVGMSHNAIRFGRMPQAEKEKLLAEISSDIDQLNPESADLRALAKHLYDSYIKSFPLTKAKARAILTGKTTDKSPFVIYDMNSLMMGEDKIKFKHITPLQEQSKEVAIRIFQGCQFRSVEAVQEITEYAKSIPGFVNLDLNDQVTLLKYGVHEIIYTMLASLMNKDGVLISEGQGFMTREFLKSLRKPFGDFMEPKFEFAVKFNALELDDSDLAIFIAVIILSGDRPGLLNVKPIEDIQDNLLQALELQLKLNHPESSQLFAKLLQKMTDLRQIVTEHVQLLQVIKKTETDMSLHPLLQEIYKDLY
Sequence of Voltage-gated inwardly rectifying potassium channel KCNH2 (Homo sapiens) (Q12809 whole entry, looked up): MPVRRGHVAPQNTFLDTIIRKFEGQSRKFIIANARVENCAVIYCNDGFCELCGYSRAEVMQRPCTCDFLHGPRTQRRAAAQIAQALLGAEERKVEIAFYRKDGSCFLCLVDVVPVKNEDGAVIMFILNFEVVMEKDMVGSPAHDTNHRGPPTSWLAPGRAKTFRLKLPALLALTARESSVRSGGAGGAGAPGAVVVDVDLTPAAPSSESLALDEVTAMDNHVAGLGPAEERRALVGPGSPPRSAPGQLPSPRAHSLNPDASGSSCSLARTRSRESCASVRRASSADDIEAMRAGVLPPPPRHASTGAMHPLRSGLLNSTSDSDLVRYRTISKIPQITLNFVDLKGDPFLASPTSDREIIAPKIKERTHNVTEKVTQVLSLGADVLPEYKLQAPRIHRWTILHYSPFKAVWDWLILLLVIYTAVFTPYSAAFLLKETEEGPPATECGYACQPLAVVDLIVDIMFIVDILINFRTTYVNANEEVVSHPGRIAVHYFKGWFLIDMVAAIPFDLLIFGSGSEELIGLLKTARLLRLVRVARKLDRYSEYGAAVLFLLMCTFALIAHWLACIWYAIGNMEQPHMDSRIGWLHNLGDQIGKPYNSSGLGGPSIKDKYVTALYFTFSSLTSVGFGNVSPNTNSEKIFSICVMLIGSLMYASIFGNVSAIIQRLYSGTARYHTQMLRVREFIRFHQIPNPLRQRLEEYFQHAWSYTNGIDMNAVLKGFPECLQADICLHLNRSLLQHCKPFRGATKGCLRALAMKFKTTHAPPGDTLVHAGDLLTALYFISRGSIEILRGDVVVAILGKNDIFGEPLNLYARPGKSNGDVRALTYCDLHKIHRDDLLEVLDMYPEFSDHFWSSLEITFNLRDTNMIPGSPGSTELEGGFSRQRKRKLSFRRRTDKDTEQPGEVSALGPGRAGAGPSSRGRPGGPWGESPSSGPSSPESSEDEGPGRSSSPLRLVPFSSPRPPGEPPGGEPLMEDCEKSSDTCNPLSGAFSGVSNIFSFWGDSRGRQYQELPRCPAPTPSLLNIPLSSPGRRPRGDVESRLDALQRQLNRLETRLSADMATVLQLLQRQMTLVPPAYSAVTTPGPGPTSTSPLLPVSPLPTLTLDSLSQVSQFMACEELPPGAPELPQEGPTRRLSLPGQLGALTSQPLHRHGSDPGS
Sequence of Peroxisome proliferator-activated receptor delta (Homo sapiens) (Q03181 whole entry, looked up): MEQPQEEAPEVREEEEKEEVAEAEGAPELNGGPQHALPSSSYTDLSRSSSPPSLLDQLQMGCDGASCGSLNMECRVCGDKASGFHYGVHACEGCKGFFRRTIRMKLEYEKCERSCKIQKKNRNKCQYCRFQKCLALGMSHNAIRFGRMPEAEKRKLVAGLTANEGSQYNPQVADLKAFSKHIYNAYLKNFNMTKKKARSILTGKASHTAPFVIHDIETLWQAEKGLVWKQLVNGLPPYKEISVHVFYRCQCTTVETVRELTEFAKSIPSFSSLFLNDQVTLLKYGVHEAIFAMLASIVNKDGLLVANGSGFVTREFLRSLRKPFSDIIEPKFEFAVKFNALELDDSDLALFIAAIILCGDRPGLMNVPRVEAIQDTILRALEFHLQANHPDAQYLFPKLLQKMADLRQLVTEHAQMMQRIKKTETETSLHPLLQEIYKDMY
Sequence of Glucocorticoid receptor (Homo sapiens) (P04150 whole entry, looked up): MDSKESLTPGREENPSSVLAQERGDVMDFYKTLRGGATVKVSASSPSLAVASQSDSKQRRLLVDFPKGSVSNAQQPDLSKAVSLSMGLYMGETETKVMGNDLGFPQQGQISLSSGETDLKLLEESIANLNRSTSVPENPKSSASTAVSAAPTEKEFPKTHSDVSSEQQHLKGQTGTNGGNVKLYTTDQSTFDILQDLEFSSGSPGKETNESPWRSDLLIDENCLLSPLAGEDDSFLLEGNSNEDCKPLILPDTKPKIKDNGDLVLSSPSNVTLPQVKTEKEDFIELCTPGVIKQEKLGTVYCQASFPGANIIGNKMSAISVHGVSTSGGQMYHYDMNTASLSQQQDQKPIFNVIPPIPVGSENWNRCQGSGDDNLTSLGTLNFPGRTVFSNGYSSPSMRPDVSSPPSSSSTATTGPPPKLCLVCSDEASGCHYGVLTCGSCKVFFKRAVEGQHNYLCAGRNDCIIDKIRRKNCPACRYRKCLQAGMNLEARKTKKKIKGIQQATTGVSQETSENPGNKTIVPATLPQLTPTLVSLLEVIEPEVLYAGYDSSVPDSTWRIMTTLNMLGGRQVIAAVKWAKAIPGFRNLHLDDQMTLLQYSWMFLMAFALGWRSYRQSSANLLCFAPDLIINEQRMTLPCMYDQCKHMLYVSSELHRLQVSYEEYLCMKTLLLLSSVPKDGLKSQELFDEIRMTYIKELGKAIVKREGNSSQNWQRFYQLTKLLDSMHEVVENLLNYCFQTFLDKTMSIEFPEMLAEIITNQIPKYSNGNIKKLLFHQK
Sequence of Estrogen receptor (Homo sapiens) (P03372 whole entry, looked up): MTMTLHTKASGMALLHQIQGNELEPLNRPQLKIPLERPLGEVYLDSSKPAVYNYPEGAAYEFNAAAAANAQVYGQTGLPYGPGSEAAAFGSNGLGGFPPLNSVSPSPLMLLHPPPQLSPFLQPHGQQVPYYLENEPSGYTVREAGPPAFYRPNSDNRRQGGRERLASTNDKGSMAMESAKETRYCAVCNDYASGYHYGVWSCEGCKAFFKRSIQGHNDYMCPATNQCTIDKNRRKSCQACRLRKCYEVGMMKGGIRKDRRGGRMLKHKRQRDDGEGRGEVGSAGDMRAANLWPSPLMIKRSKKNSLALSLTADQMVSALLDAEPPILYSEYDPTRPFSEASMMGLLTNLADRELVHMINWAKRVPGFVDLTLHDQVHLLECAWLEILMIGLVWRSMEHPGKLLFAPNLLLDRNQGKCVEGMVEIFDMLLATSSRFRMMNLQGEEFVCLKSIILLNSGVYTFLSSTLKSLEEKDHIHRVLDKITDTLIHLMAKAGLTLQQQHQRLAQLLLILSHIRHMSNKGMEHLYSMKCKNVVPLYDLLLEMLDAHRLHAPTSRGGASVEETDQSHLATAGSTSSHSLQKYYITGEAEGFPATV

Regarding `CCCCCc1cc(O)cc(O)c1`, the Potency entry in assay [1] and in assay [5] was “inactive” each time. Moreover, the result in assay [2], in assay [3] and in assay [4] was inactive. Besides, in assay [6], the Potency was 42.2 µM (active).

Regarding `C/C=C/C=O`, the Potency result in assay [1], in assay [7], in assay [8], in [9], in [11] and in assay [5] was “inactive” throughout. In addition, the molecule was classed as inactive in [2] and in [4]. For the same molecule, the activation in assay [10] is 3.01% (inactive); in assay [12], 0.438% (inactive).

On to `Nc1c(Cl)cc([N+](=O)[O-])cc1Cl`, for which the Potency entry in [13], in [7], in [8], in [9], in assay [14] and in assay [15] was “inactive” throughout. Moreover, the Potency result in assay [11] and in assay [5] was “inactive” each time. Further, the result in assay [2], in assay [16], in assay [3], in assay [18] and in assay [4] was inactive. Moreover, the activation in [10] was -0.898% (inactive); in [12] it was 0.598% (inactive) and -4.6% (inactive); in assay [20], -0.0582% (inactive) and 1.9% (inactive). Moreover, the max response in assay [17] is 8.87% and 11.4%. Further, the Potency in assay [19] is 42.2 µM (active).

Turning to `ClC=CCl`, in [13], the Potency is 0.0631 µM (active). Besides, the Potency result in [1], in assay [7], in assay [9], in assay [14], in [15] and in assay [5] was “inactive” in each case. Further, the Potency entry in assay [6] and in assay [19] was “inactive” each time. For the same molecule, the molecule was called inactive in [2], in [3] and in [18]. In addition, the activation in assay [10] is -2.58% (inactive); in [12], 0.173% (inactive). In addition, the max response in [17] stood at 12.6%.

On to `Clc1cccc2ccccc12`, for which the Potency entry in assay [1], in assay [7], in [8], in assay [9], in [5] and in assay [6] was “inactive” in each case. Further, in assay [19], the Potency result was “inactive”. For the same molecule, the result in assay [3] and in assay [18] was inactive. Besides, in assay [17], the max response is -15.1%. For the same molecule, the activation in assay [12] was 0.856% (inactive); in assay [20], -0.754% (inactive).

Turning to `CC1CC(=O)O1` (centres undefined), the Potency result in assay [13], in [1], in [7], in assay [8], in assay [11] and in assay [5] was “inactive” in each case. The Potency entry in [6] and in assay [19] was “inactive” each time. Further, the molecule was called inactive in assay [2], in assay [16], in [3], in assay [18] and in assay [4]. In addition, the activation in assay [10] is 4.16% (inactive); in assay [20], 0.52% (inactive). In addition, the max response in assay [17] worked out at 2.28%.

`CC(C)(C)C(O)(CCc1ccc(Cl)cc1)Cn1cncn1` (centres undefined): the Potency entry in assay [13], in [1], in assay [7], in assay [8], in [9] and in [11] was “inactive” throughout. Also, the Potency entry in assay [6] and in assay [19] was “inactive” each time. In addition, the call in assay [2], in [16], in assay [3], in [18] and in assay [4] was inactive. Besides, the activation in [10] is 3.38% (inactive) and -5.28% (inactive); in [12], -0.348% (inactive) and -1.3% (inactive); in assay [20], 0.583% (inactive) and 1.83% (inactive). Also, in assay [17], the max response is -43.6% and 58.8%. The Potency in [5] was 20 µM (active).

For `[O-][Cl+]O`, the result in [2], in assay [3] and in assay [4] was inactive. The Potency result in assay [7], in [8], in assay [9], in [14], in assay [15] and in assay [5] was “inactive” each time. In addition, the Potency result in [6] and in assay [19] was “inactive” in each case. Also, the activation in assay [10] is 9.28% (inactive); in assay [12], -0.295% (inactive); in assay [20], 0.878% (inactive).

On to `CCC[N+](=O)[O-]`, for which the outcome in assay [2], in assay [3] and in assay [18] was inactive. Moreover, the Potency entry in [9], in assay [11], in [5] and in assay [19] was “inactive” in each case. Moreover, in assay [17], the max response was -21.5%. Besides, the activation in assay [12] is -0.704% (inactive); in assay [20], 1.28% (inactive).
